Hits are enriched below; roughly 19% of the tested compounds scored in any of these assays.
TDP1 cell noCPT: qHTS for Inhibitors of human tyrosyl-DNA phosphodiesterase 1 (TDP1): qHTS in cells in absence of CPT. AID 686978, 2013. 15% of 420,000 active. Potency, µM (titrated, usually from 46.2 µM), inactives show at the top dose activity change, negative = growth inhibition, usual class: inhibitors. DT40 Tdp1-/- hTDP1 cells, no CPT, ATP luminescence, 48 h; further: potency means the concentration at half of the fitted maximal effect; on the % scale 0 is the no-effect control and ±100 the full control effect; nearly all actives have a fitted effect of over 55% in size
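Camptothecin absent (DMSO only). Human TDP1-complemented DT40 knockout cells, 400 cells/well, 37 °C for minimum 48 hr; ATP measured via CellTiter-Glo, 30 min dark incubation, luminescence.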
SW480 rerep: induces DNA re-replication in SW480 colon adenocarcinoma cells; SW480 DNA re-replication, Hoechst DNA content imaging, 48 h; 1.8% of 340,000 active; Potency, µM (highest dose often 46.1 µM), inactives show top-dose re-replication activation, most hits filed as activators; further: potency means the concentration at half of the fitted maximal effect; % of control where 0% means no effect; nearly all actives have a fitted effect of over 55% in size
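Cells (250 per well) received 23 nL compound or DMSO by pin tool and were kept 48 hr at 37 C, 5% CO2. Nuclei were then stained with Hoechst for 40 min and scanned for DNA content.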
DT40 TDP1 CPT: DT40-hTDP1 cell growth loss with CPT | 12% of 420,000 active | AID 686979 | Potency, µM (titrated, usually from 46.2 µM), without a hit: at the highest dose activity change, negative = growth inhibition, hits mostly inhibitors | chicken DT40 Tdp1-/-;hTDP1 cells + 20 nM CPT, ATP luminescence, 48 h; further: potency means the concentration at half of the fitted maximal effect; on the % scale 0 is the no-effect control and ±100 the full control effect; nearly all actives have a fitted effect of over 55% in size
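Chicken DT40 Tdp1-/- cells complemented with human TDP1, 400 cells/well, exposed to compounds plus 20 nM camptothecin for at least 48 h at 37 C; viability read as ATP content by CellTiter-Glo luminescence.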
IL-1B inflam inh: inhibitors of inflammasome signaling (IL-1 beta secretion); THP-1 LPS/ATP IL-1B secretion, AlphaLISA, 16 h; stronger effect = lower value; activity change, % at 57.5 µM; 4.7% of 360,000 active; in the data active means activity change below about -50%; inconclusive means mostly about -30% to -49%; further: on the % scale 0 is the no-effect control and ±100 the full control effect
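THP-1 cells pretreated 1 hr with compounds (up to 57.5 uM final), then stimulated with LPS (250 ng/mL final) plus ATP (1.25 mM final); secreted IL-1B measured by AlphaLISA after 16 hr, decreased signal indicating inhibition.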
MCF10A rerep: inducers of DNA re-replication in MCF 10A breast cells; AID 624296; Potency, µM (top dose mostly 46.1 µM), for the others: top-dose activity, positive = re-replication, actives largely listed as activators; MCF 10A DNA re-replication, Hoechst nuclear intensity, 48 h; 2.9% of 350,000 active; further: potency means the concentration at half of the fitted maximal effect; % of control where 0% means no effect; nearly all actives have a fitted effect of over 50% in size
Chronic BCR inh: inhibitors of chronic active B-cell receptor signaling; ABC-DLBCL IkBa-CBG/CBR reporter, luminescence ratio, 4 h; Potency, µM (series often up to 46.1 µM), inactives show at the highest dose activity change, negative = inhibition, actives largely listed as inhibitors; 0.05% of 340,000 active; AID 493014; active means well fitted inhibition curve with a large enough effect in the signal ratio, with a control signal flat, not every such curve was filed as active; inconclusive means small, poorly fitted or top-dose-only effect, or effect the other way, or a change in a side signal; the % refers to the signal ratio;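 further: potency means the concentration at half of the fitted maximal effect; plate controls were basal doxycycline-induced cells for no effect and cells given 10 µM MG132 for full effect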
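Compounds up to 46 uM were incubated four hours with TMD8 cells whose green CBG68 luciferase is fused to IkappaBalpha; red CBR luminescence normalised the signal, and concentration-effect curves were fitted to fusion, red and ratio data.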
Numbers without * were called inactive; ? = inconclusive; . = no result shown. Unless noted, the call rests on the fitted dose curve; in most records, active means well fitted curve in the direction sought with a large enough effect; inconclusive means small, poorly fitted or top-dose-only effect, or another doubt; inactive means no such curve, though single readings can be large; an effect the other way counts as inactive or inconclusive.

SMILES | TDP1 cell noCPT | SW480 rerep | DT40 TDP1 CPT | IL-1B inflam inh | MCF10A rerep | Chronic BCR inh
Cc1cc(C)cc(C(=O)NCC(c2ccc(N(C)C)cc2)N2CCCC2)c1 (configuration not stated) | 16.4µM* | . | 14.6µM* | . | . | .
O=C(/C=C/c1ccc(O)c(O)c1)c1ccc(S(=O)(=O)N2CCCCCC2)cc1 | 5.17µM* | ? | 4.61µM* | -73.8* | ? | -10.3%
COc1cc(/C=C/C(=O)OCC(=O)Nc2c(C)n(C)n(-c3ccccc3)c2=O)ccc1O | 15.7% | 1.6% | ? | 7.3 | 0.3% | 2.0%
Cc1cccc(-n2c(O)c(C=Nc3cc(O)ccc3C)c3ccccc3c2=O)n1 | ? | -0.2% | 20.6µM* | -13.2 | -1.2% | 3.6%
O=C(CSc1nc(-c2ccco2)cc(C(F)(F)F)n1)Nc1ccccc1C(F)(F)F | ? | 1.9% | ? | ? | -10.1% | 0.3%
CCOC(=O)c1ccc(S(=O)(=O)N2CCN(CCC#N)CC2)cc1 | -25.7% | -2.5% | 0.5% | 34.4 | 17.6% | 0.4%
Cc1ccccc1-c1nn2c(=O)cc(CN3CCN(S(=O)(=O)c4ccc(Cl)cc4)CC3)nc2s1 | ? | . | -29.3% | . | . | .
Cc1ccc(C)c(NC(=O)C2CCCN(c3ncnc4onc(C)c34)C2)c1 (configuration not stated) | 10.3µM* | . | 11.6µM* | . | . | .
COc1ccc(C(=O)Cc2ccc(OC)c(OC)c2)cc1 | -20.8% | 1.7% | -27.7% | 0.0 | -4.5% | -2.8%
O=C1/C(=C/Nc2ccc3c(c2)OCO3)CCc2ccccc21 | ? | ? | 25.9µM* | -2.5 | ? | ?
CCOC(=O)C1=CCC(c2ccccc2)N(S(=O)(=O)c2ccccc2)C1 (configuration not stated) | 18.4µM* | . | 23.1µM* | -1.0 | . | .
Cc1cc2c(cc1C)NC(CC(=O)Nc1ccccc1)C(=O)N2 (configuration not stated) | 25.9µM* | . | 16.4µM* | . | . | .
CCS(=O)(=O)N1CCCC(C(=O)NCCCOC)C1 (configuration not stated) | 9.1% | -4.6% | 1.4% | 11.6 | 28.3% | 2.8%
CCN(CC)CCCn1c(SCC(=O)Nc2cccc(F)c2)nnc1-c1ccoc1C | 5.7% | 1.1% | 0.0% | -7.2 | 1.9% | -0.6%
CCOc1ccc(/C=N/NC(=O)c2cc3c(OC)cc(OC)cc3[nH]2)cc1OC | 16.4µM* | ? | 13µM* | ? | ? | ?
C=CCN1C(=O)CSC1=Nc1ccc(O)cc1 | 16.4µM* | 25.3% | ? | 22.2 | ? | -9.0%
CC1NC(=O)c2cccnc2-n2c1nc1ccccc1c2=O (configuration not stated) | -7.1% | . | -0.3% | 5.1 | . | .
CC(C)(C)n1nc2c(c1NC(=O)Cc1ccc([N+](=O)[O-])cc1)CS(=O)(=O)C2 | -0.1% | -2.2% | -1.3% | 3.6 | -11.1% | 0.4%
CCOc1cc(C2NN=C(c3ccccc3)S2)ccc1OCc1ccccc1Cl (configuration not stated) | 16.4µM* | 7.8% | ? | 48.8 | 9.5% | -5.7%
CCCCOCCCNC(=O)C[C@@H]1C[C@@]2(C(=O)OC)CC(C)(C)CC=C2N(CCc2ccc(OC)c(OC)c2)C1=O | 14.6µM* | . | ? | . | . | .
Clc1ccc(CNc2cc(-c3ccccc3)nc3nncn23)cc1 | 13µM* | . | 16.4µM* | . | . | .
CC(=O)c1ccc(NC(=O)CSc2nc(=O)n(Cc3ccncc3)c3c2CCC3)cc1 | -3.1% | . | -4.5% | . | . | -12.4%
CN(C)CCCNc1ncnc2sc(-c3ccccc3)cc12 | 16.4µM* | ? | ? | -76.5* | 24.1% | 5.0%

Screening data (PubChem)
